Measurements from PubChem BioAssay AID1259318 (Sanford-Burnham Center for Chemical Genomics, 2017).
Hit rate of the full screen: of about 370,000 compounds, about 3,000 (0.81%) were called active. The list comes from a sample in which actives are over-represented; it also holds similar structures and randomly drawn compounds. Unmarked numbers belong to inactive results.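 The calls were made as follows: active = activity above about 14% (limit read from the data; passing the limit was not always enough); inactive = the rest.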

molecular target: Nuclear receptor subfamily 1 group D member 1 (Homo sapiens) (UniProt P20393); test: Rev-erbα–DNA interaction modulation – biochemical, FITC-DNA, fluorescence polarization, uHTS, primary screen (AID 1259318); settings: Rev-erbα–FITC-DNA binding, 90 min, at 10 µM, stronger effect = higher value;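 also: 0% = DMSO wells with 35 nM protein and 100% = DMSO wells with 750 nM protein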
Sequence (P20393 whole entry, looked up): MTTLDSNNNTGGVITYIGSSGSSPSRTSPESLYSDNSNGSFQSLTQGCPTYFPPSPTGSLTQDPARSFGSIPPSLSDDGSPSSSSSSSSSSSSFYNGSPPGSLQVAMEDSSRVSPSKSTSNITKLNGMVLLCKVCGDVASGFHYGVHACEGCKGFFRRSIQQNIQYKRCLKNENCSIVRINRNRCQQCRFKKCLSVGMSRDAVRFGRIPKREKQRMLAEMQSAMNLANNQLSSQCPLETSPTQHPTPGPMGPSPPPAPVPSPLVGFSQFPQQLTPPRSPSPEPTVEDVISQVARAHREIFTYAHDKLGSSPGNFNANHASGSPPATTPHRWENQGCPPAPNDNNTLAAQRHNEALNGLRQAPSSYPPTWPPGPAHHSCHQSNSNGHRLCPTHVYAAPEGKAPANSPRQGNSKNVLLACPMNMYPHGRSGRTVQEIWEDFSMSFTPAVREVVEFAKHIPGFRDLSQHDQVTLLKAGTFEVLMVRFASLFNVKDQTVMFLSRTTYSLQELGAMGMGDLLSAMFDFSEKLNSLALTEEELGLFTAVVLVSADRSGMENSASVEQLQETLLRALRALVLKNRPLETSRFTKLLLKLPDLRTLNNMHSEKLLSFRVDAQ

| SMILES | activity |
| --- | --- |
| COC(=O)CN(CCCl)P1(=O)OCCCN1CCCl (stereo not given) | 15.9% (active) |
| c1ccc2sc(SNC3CCCCC3)nc2c1 | 6.27% |
| CCOCCc1c(O)[nH]c(=S)[nH]c1=O | -0.86% |
| O=C1N=c2ccccc2=C/C1=C\c1c(O)[nH]c(=S)[nH]c1=O | -4.55% |
| CCN(CC)C(=O)[C@@H]1C=C2c3cccc4[nH]c(Br)c(c34)C[C@H]2N(C)C1 | -1.01% |
| CC(=O)O[C@H]1CC[C@@]2(C)C(=CCC3C2CC[C@]2(C)C(=O)CCC32)C1 (stereo not given in full) | 2.71% |
| CCC(C)C(=O)O[C@H]1[C@H](O)C2C(CN3CC(C)CCC3[C@@]2(C)O)C2C[C@]34O[C@]5(O)C(OC(=O)C(C)(O)CC)CC[C@@]3(C)C5[C@H](OC(C)=O)[C@@H](OC(C)=O)C4[C@@]21O (stereo not given in full) | -4.52% |
| CCOC(=O)C1=C(C)OC(N)=C(C(=O)OC)C12C(=O)Nc1ccc(Br)cc12 (stereo not given) | 4.04% |
| C=CCNCCCCCCCCCC (tested in a mixture with another compound) | -9.67% |
| COc1ccccc1N=Nc1c(O)[nH]c(=S)[nH]c1=O | 28.1% (active) |
